Sampled rows, rich in hits. Any-hit rate of the full collection: about 13%.
HCV inh: inhibitors of hepatitis C virus infection; Huh7.5.1 HCVcc-Cre infection, luciferase reporter, 44 h; 340,000 compounds, 3.4% hits; AID 651820; Potency, µM (top dose mostly 41.8 µM), most hits filed as inhibitors
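Infectious HCVcc-Cre (~0.5 moi) was added to cells just after compound, with cells seeded 4 h earlier at 1,000 per well. Luciferase activity after 44 h culture reported infection; substrate was incubated 15 min at room temperature before reading.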
Pf growth 96h: P. falciparum growth inhibition at 96 hour, primary screen for plastid delayed-death inhibitors; P. falciparum luciferase reporter growth, 96 h; Potency, µM (highest dose often 28.7 µM), actives largely listed as inhibitors; 320,000 compounds, 6.9% hits
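P. falciparum expressing integrated firefly luciferase, in erythrocytes at 2% hematocrit, 0.05% parasitemia, incubated with compounds 96 h at 37 C, 5% CO2. Growth inhibition read as loss of luminescence; two-generation exposure targets delayed-death apicoplast inhibitors.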
Pf growth 48h: P. falciparum growth inhibition at 48 hours (one generation); 310,000 compounds, 5.9% hits; P. falciparum luciferase growth in erythrocytes, 48 h; AID 504832; Potency, µM (highest dose often 28.7 µM), hits mostly inhibitors
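Luciferase-expressing P. falciparum in infected erythrocytes (2% hematocrit, 0.1% parasitemia final) in RPMI 1640/0.5% Albumax were exposed to compound for 48 hours at 37 C, 5% CO2; growth read as luminescence.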
HCMV antiviral: inhibitors of human cytomegalovirus; HFF cells, HCMV-luciferase reporter, 72 h; hits give low values; activity change, negative = inhibition, % at 57.5 µM; 410,000 compounds, 4.5% hits; AID 1259415; in the data active = activity change below about -60%; inconclusive = no clear call, values can overlap the other calls; inactive = above about -39%
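After 16 h attachment at 37C, HFF cells received test compound and HCMV-luciferase (1 PFU/cell); reporter luminescence read 72 h later, data normalized against buffer-only and known inhibitor Salinomycin.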
Large screens that a line does not name were inactive. Unless noted, calls come from the whole dose curve; as a rule, active = well fitted inhibition curve with a large enough effect; inconclusive = small, poorly fitted or top-dose-only effect, or another doubt; inactive = no such curve, though single readings can be large or run the other way.

Cc1nn(S(=O)(=O)c2ccc(Cl)cc2)c(C)c1Sc1ccc([N+](=O)[O-])cc1	HCV inh inconclusive, Pf growth 96h inconclusive, HCMV antiviral -78
CN(C)c1ncc(C2=C(Cl)C(=O)C(N3CCCC3)=C(Cl)C2=O)s1	HCV inh 7.9µM, HCMV antiviral -64 (no result: Pf growth 96h, Pf growth 48h)
COc1ccc(Br)cc1CNC(=O)CCc1cn(Cc2ccc(C)cc2)c2ccccc12	none (no result: HCV inh, Pf growth 96h, Pf growth 48h)
COc1ccc(NC(=O)CN(C)C(=O)C(Sc2ccccc2)c2ccccc2)cc1 (stereo unspecified)	HCV inh inconclusive, Pf growth 96h inconclusive, Pf growth 48h inconclusive, HCMV antiviral -72
CCc1cc(=O)oc2cc(C)cc(OC(C)C(=O)NCCCn3ccnc3)c12 (stereo unspecified)	Pf growth 96h inconclusive, Pf growth 48h 10µM
Cc1ccc(OCC(O)Cn2c3ccccc3c3ccccc32)cc1 (stereo unspecified)	HCV inh inconclusive, Pf growth 96h inconclusive, Pf growth 48h 9.3µM
NC(=S)N/N=C1\CC(c2ccc3c(c2)OCCO3)Oc2ccc(F)cc21 (stereo unspecified)	HCV inh inconclusive, Pf growth 96h 12µM, Pf growth 48h inconclusive
O=c1c2c(nc3n1CCCCC3)-c1ccccc1CC21CCCCC1	Pf growth 96h 8.3µM, HCMV antiviral inconclusive
CCC(C)NC(=O)c1ccc(-n2c(-c3ccccc3)cc3c2CCCC3)cc1 (stereo unspecified)	none (no result: HCV inh, Pf growth 96h, Pf growth 48h)
Cc1cccc(N2CCn3c2nc2c3c(=O)n(CCCc3ccccc3)c(=O)n2C)c1	none (no result: HCV inh, Pf growth 96h, Pf growth 48h)
COc1ccc(/C=C/C(=O)NCCc2nc3ccccc3[nH]2)cc1	Pf growth 96h inconclusive, Pf growth 48h inconclusive
COc1cc2c(c(OC)c1OC)-c1ccc(OC)c(=O)cc1[C@@H](N(C)CC#CCO)CC2	Pf growth 48h inconclusive, HCMV antiviral inconclusive
CCC(C)N(CC(=O)Nc1cccc(C)c1C)C(=O)CCl (stereo unspecified)	HCV inh 1.26µM, Pf growth 96h 3.7µM, Pf growth 48h inconclusive (no result: HCMV antiviral)
Cc1ccc(NC(=O)CN(C)C(=O)C(c2ccccc2)c2ccccc2)cc1	HCV inh inconclusive
Cc1ccc(S(=O)(=O)Nc2cc3c(cc2NCc2ccccc2)n(C)c(=O)n3C)c(C)c1	none (no result: HCV inh, Pf growth 96h, Pf growth 48h)
Cc1cccc(OCC(=O)Nc2ccccc2-c2ccccc2)c1	HCV inh inconclusive
CN(C)c1cccc2c1c(NC(=O)Nc1ccccc1)nn2C	Pf growth 96h 9.3µM, Pf growth 48h inconclusive
Cc1cccc(-n2c(N)cc(=O)nc2SCC(=O)Nc2ccc(F)cc2)c1C	none (no result: HCV inh, Pf growth 96h, Pf growth 48h)
COc1ccc(-c2[nH]ncc2C(=O)NCc2cccc(Cl)c2)cc1	none (no result: HCV inh, Pf growth 96h, Pf growth 48h)
C=CCNc1ncnc2c1[nH]c1ccccc12	HCV inh 11µM, Pf growth 96h inconclusive, Pf growth 48h 13µM
CCC(=O)N1CCc2cc(S(=O)(=O)CCC(=O)N3CCN(c4ccccc4)CC3)ccc21	Pf growth 48h inconclusive
O=C(CCCn1c(=O)c2cccn2c2ccccc21)NCCc1ccc(Cl)cc1	none (no result: HCV inh, Pf growth 96h, Pf growth 48h)
C=CCNc1ncnc2c1cnn2-c1ccc(Cl)cc1	none
CCCOC(=O)c1c(N)n(Cc2cccs2)c2nc3ccccc3nc12	HCV inh inconclusive, Pf growth 96h 7.4µM (no result: Pf growth 48h)
CCN(C(=O)CSc1ncccc1C(=O)OC(C)C)c1cccc(C)c1	Pf growth 96h inconclusive (no result: Pf growth 48h)
Cc1ccc(-c2nn3c(=O)cc(CN4CCN(C(=O)/C=C/c5ccccc5)CC4)nc3s2)cc1	none (no result: HCV inh, Pf growth 96h, Pf growth 48h)
COc1cc2c(cc1OC)[C@@H]1Cc3ccc(OC)c(OC)c3CN1CC2	HCV inh inconclusive, Pf growth 96h inconclusive, Pf growth 48h inconclusive
CCOc1ccccc1N1CCN(c2ncnc3scc(-c4ccc(OC)cc4)c23)CC1	HCV inh inconclusive, Pf growth 96h inconclusive, Pf growth 48h 5.9µM, HCMV antiviral -60
Cc1cccc(NC(=O)CSc2ncc3c(n2)-c2ccccc2N(Cc2ccc(F)cc2)S3(=O)=O)c1C	none (no result: HCV inh, Pf growth 96h, Pf growth 48h)
OC(COC(c1ccc(Cl)cc1)c1ccc(Cl)cc1)CN1CCN(c2ccccn2)CC1 (stereo unspecified)	HCV inh 8.9µM, Pf growth 96h inconclusive, Pf growth 48h inconclusive
CC(=C\c1ccco1)/C=C(\C#N)C(=O)NCCc1c[nH]c2ccccc12	HCV inh inconclusive, HCMV antiviral -73
CCOC(=O)c1c(C)nc2c(C#N)cnn2c1C	none
CCN(CC)S(=O)(=O)c1ccc2c(c1)N(CC(=O)N1CCN(c3cccc(C)c3C)CC1)C(=O)CO2	none (no result: HCV inh, Pf growth 96h, Pf growth 48h)
COc1ccc(C(CCNCc2ccc(N(C)C)cc2)c2ccccc2OC)cc1 (stereo unspecified)	HCV inh inconclusive, Pf growth 96h inconclusive, Pf growth 48h inconclusive
N#CC1=C(N)Oc2c(ccc3cccnc23)C1c1ccccc1 (stereo unspecified)	HCV inh inconclusive, Pf growth 96h inconclusive, Pf growth 48h 13µM
COc1ccc(CNCCC(c2ccccc2)c2ccc(OC(C)C)cc2)cc1OC (stereo unspecified)	HCV inh 11µM, Pf growth 96h inconclusive, Pf growth 48h 9.3µM
Cc1cc(=O)n(Cc2cccc(Br)c2)c2c1c(C)nn2-c1ccccc1	none (no result: HCV inh, Pf growth 96h, Pf growth 48h)
COc1ccc(-c2csc3ncnc(N4CCN(CCO)CC4)c23)cc1	none
CCN(CC)CCCNC(=O)c1nn(-c2ccc(OC)c(Cl)c2)c(=O)c2c1c1ccccc1n2C	none (no result: HCV inh, Pf growth 96h, Pf growth 48h)
CCOC(=O)CC(NC(=O)Cn1nnc(-c2ccc(C(F)(F)F)cc2)n1)c1ccc(C)cc1 (stereo unspecified)	none (no result: HCV inh, Pf growth 96h, Pf growth 48h)
CC(=O)CSc1ccc(-c2nc3ccccc3[nH]2)cn1	HCV inh inconclusive, Pf growth 96h 8.3µM
C[C@@H]1[C@@H](c2ccccc2)Nc2ccc(Br)cc2[C@H]1NC(=O)OCc1ccccc1	none (no result: HCV inh, Pf growth 96h, Pf growth 48h)
O=C(Nc1cccc2ccccc12)c1nn(C23CC4CC(CC(C4)C2)C3)cc1[N+](=O)[O-]	HCV inh inconclusive, Pf growth 96h 0.93µM, Pf growth 48h inconclusive, HCMV antiviral -71
C=CCn1c(NCc2cc(Cl)ccc2O)nc2ccccc21	HCV inh inconclusive, Pf growth 96h inconclusive, Pf growth 48h inconclusive
Cc1ccc(O)c(NC(=O)CCC2CCCCC2)c1	Pf growth 96h 13µM, Pf growth 48h inconclusive
Cc1ccn2cc(C(=O)Nc3ccc4c(c3)OCCO4)nc2c1	HCMV antiviral inconclusive
COCCNC(=O)C1CCCN(C(=O)c2ccnc(Cl)c2)CC1 (stereo unspecified)	HCMV antiviral -68.5 (no result: HCV inh, Pf growth 96h, Pf growth 48h)
CN(C)c1cccc2c1c(NC(=O)c1ccc(F)cc1)nn2C	none
COc1ccc(CC(=O)NCc2nc3cccnc3n2Cc2ccc(C)cc2)cc1OC	none (no result: HCV inh, Pf growth 96h, Pf growth 48h)
OC(CN1CCN(Cc2ccccc2)CC1)Cn1c2ccccc2c2ccccc21 (stereo unspecified)	HCV inh 11µM, Pf growth 48h 2.6µM
CC(C)(C)OC(=O)[C@H](Cc1ccccc1)NC(=O)c1nc[nH]c1C(=O)N1CCN(C(=O)OC(C)(C)C)CC1	HCV inh inconclusive, Pf growth 96h 9.3µM, Pf growth 48h inconclusive
COc1ccc(NC(=O)CN(C)C(=O)COc2ccccc2Cc2ccccc2)cc1	HCV inh inconclusive, Pf growth 96h inconclusive, Pf growth 48h 9.3µM, HCMV antiviral inconclusive
CN(C)/C=N/c1ncc(C(=O)c2ccc(Cl)cc2Cl)s1	HCV inh inconclusive, Pf growth 96h inconclusive, Pf growth 48h inconclusive, HCMV antiviral -61
O=C(Nc1nc(-c2ccccn2)cs1)C1COc2ccccc2O1 (stereo unspecified)	HCV inh 35µM, Pf growth 96h 0.37µM, Pf growth 48h 8.3µM, HCMV antiviral -83
CCOc1cc2sc(N3CCC(C(=O)Nc4ccc(C(C)C)cc4)CC3)nc2cc1Br	none (no result: HCV inh, Pf growth 96h, Pf growth 48h)
